High-throughput results deposited in PubChem by National Center for Advancing Translational Sciences (NCATS).
Rows were chosen to be rich in hits. Some 2.4% of all compounds tested hit in one or more screens of this group.
D2 PAM-1 – Beta-Arrestin HTS for Positive Allosteric Modulators of the Human D2 Dopamine Receptor: Potentiators; hit rate 0.23% among 360,000; potentiation, % (concentration not given with the values); DiscoveRx D2 beta-arrestin cells, luminescence, 90 min; 100% = 57 uM dopamine signal; AID 624464, 2012; in the data active = potentiation above about 50%
Target sequence (P14416 whole entry, looked up): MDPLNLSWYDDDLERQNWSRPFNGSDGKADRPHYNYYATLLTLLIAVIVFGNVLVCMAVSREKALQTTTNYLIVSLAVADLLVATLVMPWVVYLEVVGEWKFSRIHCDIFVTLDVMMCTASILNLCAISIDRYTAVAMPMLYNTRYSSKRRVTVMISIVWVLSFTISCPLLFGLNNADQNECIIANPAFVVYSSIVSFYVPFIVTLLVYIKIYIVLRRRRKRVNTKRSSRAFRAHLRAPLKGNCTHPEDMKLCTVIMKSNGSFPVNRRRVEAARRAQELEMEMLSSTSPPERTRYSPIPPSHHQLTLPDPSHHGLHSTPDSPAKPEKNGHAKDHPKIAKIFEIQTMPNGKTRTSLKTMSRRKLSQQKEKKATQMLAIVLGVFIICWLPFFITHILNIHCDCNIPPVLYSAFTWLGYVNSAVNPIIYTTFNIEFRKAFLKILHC
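PathHunter beta-arrestin assay in DiscoveRx D2 cells. Compounds were added with an EC20 of dopamine (50 nM final) for 90 min at 37 deg C. Luminescence was read 1 h after detection reagent, with 57 uM dopamine as the EC100 control.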
D2 ag-1 – Beta-Arrestin HTS for Positive Allosteric Modulators of the Human D2 Dopamine Receptor: Agonists; D(2) dopamine receptor (Homo sapiens), P14416; DiscoveRx PathHunter D2 beta-arrestin, luminescence, 90 min; 100% = 57 uM dopamine signal; activation, % (no concentration beside the values); hit rate 0.084% among 360,000; AID 624465, 2012; in the data active = activation above about 40%
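Agonist mode: compounds alone added to overnight-plated D2 PathHunter cells for 90 min at 37 C, with 57 uM final dopamine (EC100) defining full response. Beta-arrestin recruitment detected by chemiluminescent reagent, read after 1 h at ambient temperature.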
D2 ag-2 – HTS Assay for Allosteric Agonists of the Human D2 Dopamine Receptor: Primary Screen for Agonists; D(2) dopamine receptor (Homo sapiens), P14416; HEK293 T-REx D2 cells, calcium flux agonist mode; activation, % at 2 µM; hit rate 0.53% among 340,000;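 active = activation over 3 SD above normal in the single-dose calcium agonist read, cut at about 30% in these data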; note: 0% is about no effect
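Agonism is scored from calcium flux in a force-coupled, inducible HEK293 cell line expressing D2, read kinetically for 180 s after compound addition against dopamine controls.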
D2 PAM-2 – HTS Assay for Positive Allosteric Modulators of the Human D2 Dopamine Receptor: Primary Screen for Potentiators | hit rate 0.34% among 340,000 | potentiation, % at 10 µM | HEK293 T-REx D2, calcium flux, EC20 dopamine potentiation;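 active = potentiation over 3 SD above the plate norm, cut at about 30% in these data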; note: 0% is about no effect
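Potentiation of an EC20 dopamine calcium response is measured in a force-coupled, tetracycline-inducible Hek293 Trex D2 line. Compound-only kinetic reads over 180 s flag agonists before dopamine addition.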
D2 antagonist – HTS Assay for Allosteric Antagonists of the Human D2 Dopamine Receptor: Primary Screen for Antagonists | hit rate 2% among 340,000 | HEK293 TREx D2 cells, calcium flux, dopamine EC80 | inhibition, % at 10 µM | AID 485344, 2010 | D(2) dopamine receptor (Homo sapiens), P14416; in the data active = inhibition above about 30%; inactive = below that, where a call was filed; note: 0% is about no effect
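Tetracycline-induced HEK293 T-REx cells expressing D2 force-coupled to calcium signalling were dye-loaded, exposed to compound for 180 s, then challenged with an EC80 of dopamine; calcium flux was followed kinetically for a further 180 s.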
* hit, by the source's call.

CC1(C)CN=C(Nc2ccc(F)c(Cl)c2)S1 was read as D2 PAM-1 -21, D2 ag-1 -9, D2 ag-2 1, D2 PAM-2 0 and D2 antagonist 1.
`CCCCn1c(NC(=O)c2ccc(Br)o2)c(C(=O)OCC)c2nc3ccccc3nc21` gave D2 PAM-1 -14, D2 ag-1 -15, D2 ag-2 37*, D2 PAM-2 -16 and D2 antagonist -5.
For CN1CCc2cc(O)cc3c2[C@H]1Cc1ccc(O)c(O)c1-3 the results were D2 PAM-1 101* and D2 ag-1 106*.
For COc1cc2ccc(=O)oc2c2ccoc12 the results were D2 PAM-1 -36, D2 ag-1 0, D2 ag-2 0, D2 PAM-2 2 and D2 antagonist -31.
`c1ccc(CNCCc2c[nH]c3ccccc23)cc1` gave D2 PAM-1 -4, D2 ag-1 5, D2 ag-2 9, D2 PAM-2 -31 and D2 antagonist 61*.
Screening COc1ccc2c(CN3CC=C(c4ccccc4)CC3)cc(=O)oc2c1 returned D2 PAM-1 -21, D2 ag-1 -2, D2 ag-2 0, D2 PAM-2 -5 and D2 antagonist 2.
For Cc1ccccc1NC1=NCCCS1 the results were D2 PAM-1 -11, D2 ag-1 -1, D2 ag-2 1, D2 PAM-2 6 and D2 antagonist -22.
CCOc1ccc(CN(CCc2ccc3c(c2)OCO3)Cc2ccc(OC)c(Br)c2)cc1 was read as D2 ag-2 25 and D2 PAM-2 -19.
`Cc1ccsc1C(=O)C1CCCN(Cc2cnc(N3CCCC3)s2)C1` (stereo not given) gave D2 PAM-1 -5, D2 ag-1 -1, D2 ag-2 1, D2 PAM-2 -8 and D2 antagonist 39*.
COc1ccccc1CN1CCN(Cc2ccc(Cl)cc2)CC1 was read as D2 PAM-1 -23, D2 ag-1 -1, D2 ag-2 1, D2 PAM-2 -24 and D2 antagonist 76*.
Screening CN1CC(C(=O)c2ccccc2)C(c2ccccc2)C1 (stereo not given) returned D2 PAM-1 -14, D2 ag-1 3, D2 ag-2 1, D2 PAM-2 -29 and D2 antagonist 35*.
CCCCCCNC(=O)N[C@H](Cc1ccc(O)cc1)C(=O)NCCC[C@H]1CN2C(=NC[C@H]2CCC)N1CC1CCC1 was read as D2 ag-2 1, D2 PAM-2 7 and D2 antagonist 34*.
Clc1cccc(N2CCNCC2)c1Cl was read as D2 PAM-1 -4, D2 ag-1 -1, D2 ag-2 2, D2 PAM-2 -26 and D2 antagonist 35*.
CCCn1cc2c3c(cccc31)C1CC(C)CN(C)C1C2 (stereo not given) was read as D2 ag-2 39*, D2 PAM-2 -29 and D2 antagonist 87*.
`CNCCc1c[nH]c2ccc(O)cc12` gave D2 PAM-1 inconclusive and D2 ag-1 55*.
CCN1CC=C(c2c[nH]c3ccccc23)CC1 was read as D2 PAM-1 -38, D2 ag-1 -3, D2 ag-2 0, D2 PAM-2 -21 and D2 antagonist 83*.
`Cc1ccc(-n2c(/C=C\c3ccc(F)c(F)c3)nc3ccccc3c2=O)c(C)c1` gave D2 PAM-2 15.
Cc1cc(C)cc(-n2c(=O)[nH]c3ccccc3c2=O)c1 was read as D2 ag-2 1 and D2 PAM-2 2.
Screening Cc1ccc(Cn2cccc(C(=O)Nc3nnc(C)s3)c2=O)cc1 returned D2 ag-2 20 and D2 PAM-2 9.
CN1CCN(c2nc(N)c(Br)c(Cl)n2)CC1 was read as D2 PAM-1 -54, D2 ag-1 -3, D2 ag-2 1, D2 PAM-2 -17 and D2 antagonist 69*.
COc1ccc(CN2CCN(Cc3ccccc3OC)CC2)cc1 was read as D2 PAM-1 -22, D2 ag-1 -3, D2 ag-2 0, D2 PAM-2 1 and D2 antagonist -5.
`N#Cc1cc2c(nc1SCC(=O)Nc1ccc(F)c(Cl)c1)C1CCN2CC1` gave D2 ag-2 0 and D2 PAM-2 3.
For COC(=O)C(O)(c1ccc(NC(=S)NC(=O)c2ccc(Cl)cc2Cl)c(C)c1)C(F)(F)F (stereo not given) the results were D2 PAM-1 -6, D2 ag-1 -14, D2 ag-2 20, D2 PAM-2 -8 and D2 antagonist 5.
For O=C(C[N+]12CCC(CC1)C(OC(=O)c1ccccc1)C2)c1ccc([N+](=O)[O-])cc1 (stereo not given) the results were D2 PAM-1 -2, D2 ag-1 0, D2 ag-2 -1, D2 PAM-2 4 and D2 antagonist 33*.
For Cc1ccc(OCC(=O)N2CCN(CCc3ccncc3)CC2)cc1C the results were D2 ag-2 -2 and D2 PAM-2 15.
CC(=O)Nc1ccc(S(=O)(=O)N2Cc3ccccc3-n3nncc3C2)cc1 was read as D2 PAM-1 -1 and D2 ag-1 -9.
For Oc1cc2c(cc1O)[C@H]1c3ccccc3CN[C@@H]1CC2 the results were D2 ag-2 84*, D2 PAM-2 -25 and D2 antagonist 92*.
Screening O=c1[nH]c2ccccc2n1C1CCN(C(CCc2ccccc2)c2nnnn2-c2ccc3c(c2)OCCO3)CC1 (stereo not given) returned D2 PAM-1 58* and D2 ag-1 11.
Screening Cc1c(Cl)cccc1NC(=O)CN1C(=O)C(C)N=C(c2ccccc2)c2ccccc21 (stereo not given) returned D2 ag-2 0 and D2 PAM-2 18.
COc1ccc2c(c1)CC1(CN2C)C(=O)NC(=O)N(CCc2ccccc2)C1=O (stereo not given) was read as D2 PAM-1 12, D2 ag-1 2, D2 ag-2 0, D2 PAM-2 7 and D2 antagonist -32.
CCCN1CCc2cc(O)cc3c2[C@H]1Cc1ccc(O)c(O)c1-3 was read as D2 PAM-1 129* and D2 ag-1 241*.
For CCOc1ccc(CN(CCc2ccc3c(c2)OCO3)Cc2cc(OC)ccc2O)cc1 the results were D2 ag-2 0 and D2 PAM-2 -7.
